Structures are written as SMILES. Results filed as inconclusive are left out. Calls of active or inactive are those of the source. Unless noted, the call rests on the fitted dose curve.

Experiment [1] in a line: Nuclear factor erythroid 2-related factor 2/antioxidant responsive element (Nrf2/ARE) small molecule agonists: qHTS cell viability counter screen in human keratinocytes (AID 1919968; active means well fitted curve in the direction sought with a large enough effect in the repeat runs; an effect the other way counts as inactive or inconclusive; further: nearly all actives have a fitted effect of over 55% in size). The method in brief:
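CellTiter-Fluor fluorescence, read 1 h after reagent, gave viability in the same wells as the ARE-luciferase assay. KeratinoSens cells (1,500/well) had 23 h compound exposure at 37 C/5% CO2 following 5 h plating.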
On the technique in general: qHTS replaces the single test concentration by a dilution series.

Experiment [2] addresses Gonadotropin-releasing hormone receptor (Homo sapiens) (UniProt P30968). In words: Human gonadotropin-releasing hormone receptor (GnRHR) small molecule agonists, calcium flux assay in GnRHR-HEK293 cells (AID 1920063). Further: nearly all actives have a fitted effect of over 35% in size. In short, it runs like this: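 Agonist mode: compounds at 15 concentrations, in triplicate, went onto calcium dye-loaded GnRHR-HEK293 cells. Intracellular calcium was then followed as 480/540 nm fluorescence at 1 s intervals over 3 min.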
(In general: A change in cytosolic calcium serves as a functional read-out for many receptors and channels.)

The target of experiment [3] is KiSS-1 receptor (Homo sapiens) (UniProt Q969F8). In words: Human kisspeptin (KISS1R) small molecule agonists, calcium flux assay in KISS1R-HEK293 cells (AID 1920064; active means well fitted curve in the direction sought with a large enough effect in the repeat runs; an effect the other way counts as inactive or inconclusive). The method in brief: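 Agonist mode: intracellular calcium rise tracked at 1 s intervals over 3 min (480/540 nm) immediately after compound addition to dye-loaded KISS1R-HEK293 stable cells. Each compound tested at 15 concentrations in triplicate.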

A short description of experiment [4]: G protein-coupled receptor (GPCR) small molecule agonists, calcium flux assay: HEK293 wild type cell line counter screen (AID 1920065). In short, it runs like this:
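Calcium flux counter screen: compound added in agonist mode at 15 concentrations in triplicate to dye-loaded parental HEK293 cells. Fluorescence (480/540) read kinetically for 3 min; ATP served as positive control.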

The nature of experiment [5]: p53 small molecule agonists, cell-based qHTS assay with human liver microsomes (AID 1963577).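 Further: p53 response element beta-lactamase reporter cells with liver microsomes plus NADPH.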 In short, it runs like this:
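With metabolic activation: human liver microsomes (0.5 mg/mL final) plus NADPH (0.5 mg/mL final) added alongside compounds to p53RE-bla cells; 16 h 37 C exposure; beta-lactamase read by LiveBLAzer fluorescence.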

Experiment [6] is described as follows: p53 small molecule agonists, cell-based qHTS assay with rat liver microsomes (AID 1963578). The method in brief: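 Metabolic activation by rat liver microsomes and NADPH, each 0.5 mg/mL final, added right after compounds to p53RE-bla reporter cells (4,000/well, plated 5 h earlier). 16 h at 37 C, then LiveBLAzer substrate for 2 h at room temperature in the dark; fluorescence read-out.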

Experiment [7] can be described thus: p53 small molecule agonists, cell-based qHTS assay with human liver microsomes: qHTS cell viability counter screen (AID 1963579). Further: nearly all actives have a fitted effect of over 45% in size. The method in brief:
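Metabolic activation used human liver microsomes and NADPH, both 0.5 mg/mL final, over 16 hours at 37 C on p53RE-bla cells (4,000/well). Cytotoxicity measured by CellTiter-Glo luminescence, 30 min at room temperature.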

A short description of experiment [8]: p53 small molecule agonists, cell-based qHTS assay: qHTS cell viability counter screen (AID 1963581). Further: nearly all actives have a fitted effect of over 45% in size. In short, it runs like this:
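Counter screen read by CellTiter-Glo luminescence (ATP content, 30 min at room temperature), run in the same wells as the beta-lactamase reporter read. HCT-116 p53RE-bla cells saw compounds for 16 h at 37 C.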

For experiment [9], the target named is 5-hydroxytryptamine receptor 2A (Homo sapiens) (UniProt P28223). In words: 5-hydroxytryptamine receptor 2A (HTR2A) small molecule agonists, cell-based qHTS assay (AID 1963587). Further: nearly all actives have a fitted effect of over 30% in size. The method in brief:
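Kinetic calcium-flux fluorescence (2 min, 1 sec intervals) after compound addition in agonist mode. HTR2A-CHO cells were cultured 18 h, then dye-loaded 1 h at 37 C.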

In experiment [10] the target is Muscarinic acetylcholine receptor M1 (Homo sapiens) (UniProt P11229). Put plainly: Cholinergic receptor muscarinic 1 (CHRM1) small molecule antagonists, cell-based qHTS assay (AID 1963588). Further: nearly all actives have a fitted effect of over 40% in size. The method in brief:
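Compounds were tested at 15 concentrations in three independent runs. Dye-loaded CHRM1-CHO cells were exposed 5 min at room temperature before stimulation by acetylcholine added at 50nM. Intracellular calcium was read kinetically on FDSS for 3 min.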

Experiment [11] has the same target. In words: Cholinergic receptor muscarinic 1 (CHRM1) small molecule agonists, cell-based qHTS assay (AID 1963589). Further: nearly all actives have a fitted effect of over 35% in size. In short, it runs like this: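 Agonist-mode calcium-flux screen: compounds at 15 concentrations, three independent runs, were pin-transferred onto dye-loaded human CHRM1-CHO cells. Fluorescence was then recorded kinetically every second over minutes.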

Experiment [12] deals with Beta-2 adrenergic receptor (Homo sapiens) (UniProt P07550). In words: Adrenergic beta2 receptor (ADRB2) small molecule antagonists, cell-based qHTS assay (AID 1963592). Further: series mostly up to about 92 µM; nearly all actives have a fitted effect of over 50% in size. The method in brief:
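Assay format: CHO-ADRB2 cells, 18-20hr seeding at 37C/5% CO2, then compound plus 1nM isoproterenol agonist mix for 0.5hr RT. Homogeneous time-resolved fluorescence cAMP detection after 1hr, expressed as 665/615 nm ratio.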

Experiment [13] has the same target. Put plainly: Adrenergic beta2 receptor (ADRB2) small molecule agonists, cell-based qHTS assay (AID 1963593).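 Further: CHO cells stably overexpressing human ADRB2.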 The method in brief:
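CHO cells stably over-expressing ADRB2 were plated overnight at 37C, then dosed with compounds plus a stimulation mix containing 100uM IBMX and 25uM Ro-20-1724 for 0.5hr at room temperature. cAMP was measured by HTRF competition, 1hr.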

Experiment [14] deals with D(2) dopamine receptor (Homo sapiens) (UniProt P14416). Put plainly: Dopamine D2 receptor (DRD2) small molecule agonists, cell-based qHTS assay (AID 1963594). Further: nearly all actives have a fitted effect of over 35% in size. The method in brief:
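cAMP accumulation in DRD2-HEK293 cells measured by HTRF after 1 h detection; compounds added 10 min before NKH477 (200nM […]) forskolin-analogue stimulation, 30 min at room temperature, with Ro20-1724 present at 0.1 mM final.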

For experiment [15] the target is unchanged. Put plainly: Dopamine D2 receptor (DRD2) small molecule antagonists, cell-based qHTS assay (AID 1963595; active means well fitted inhibition curve with a large enough effect in the signal ratio in the repeat runs, with a control signal flat; the % refers to the signal ratio; further: potency means the concentration at half of the fitted maximal effect). In short, it runs like this:
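Antagonist mode in DRD2-HEK293 cells: after compound addition with 0.1 mM Ro20-1724, cells received quinpirole (12 nM) and NKH477 (200 nM) for 30 min at room temperature; HTRF cAMP read after 1 h detection.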

The nature of experiment [16]: p53 small molecule agonists, cell-based qHTS assay with rat liver microsomes: qHTS cell viability counter screen (AID 1963580). Further: nearly all actives have a fitted effect of over 45% in size. The method in brief:
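Cytotoxicity counter screen: intracellular ATP read by CellTiter-Glo luminescence in the p53 reporter wells. HCT-116 p53RE-bla cells were treated for 16 h at 37 C alongside rat liver microsomes and NADPH, each 0.5 mg/mL final.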

Experiment [17] is described as follows: p53 small molecule agonists, cell-based qHTS assay (AID 1963582; active means well fitted activation curve with a large enough effect in the signal ratio in the repeat runs, not every such curve was filed as active; the % refers to the signal ratio). In short, it runs like this: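 Read-out is beta-lactamase FRET fluorescence after 2 h at room temperature with LiveBLAzer B/G substrate. p53 response element-bla cells were treated 16 h at 37 C with compounds in DMSO, added 5 h after seeding.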
The target of experiment [18] is 5-hydroxytryptamine receptor 2A (Homo sapiens) (UniProt P28223). In words: 5-hydroxytryptamine receptor 2A (HTR2A) small molecule antagonists, cell-based qHTS assay (AID 1963586). Further: nearly all actives have a fitted effect of over 45% in size. The method in brief: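 CHO cells stably expressing human HTR2A were plated for 18 h at 37 C, then loaded with calcium dye for 1 h. Compounds were preincubated 5 min at room temperature before DOI (4 nM solution) was added. Kinetic fluorescence was read for 3 min.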

The nature of experiment [19]: cAMP Responsive Elements (CRE) small molecule agonists, cell-based qHTS assay (AID 1963590). The method in brief: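 Agonist mode: compound added to CRE-bla HEK 293T cells (2,000/well, 18 h after plating) for 3 h at 37 C/5% CO2. Reporter activity detected via FRET beta-lactamase substrate, 2 h room-temperature loading.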
Experiment [20] is described as follows: cAMP Responsive Elements (CRE) small molecule antagonists, cell-based qHTS assay (AID 1963591; active means well fitted inhibition curve with a large enough effect in the signal ratio in the repeat runs, not every such curve was filed as active; the % refers to the signal ratio). The method in brief:
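Antagonist mode: compounds are added alongside the adenylyl cyclase activator NKH477 (0.25 uM final) to CRE-bla HEK293T cells for 3 h. LiveBLAzer FRET substrate, 2 h at room temperature, reports bla expression.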

Chain of D(2) dopamine receptor (Homo sapiens) (P14416 whole entry, looked up): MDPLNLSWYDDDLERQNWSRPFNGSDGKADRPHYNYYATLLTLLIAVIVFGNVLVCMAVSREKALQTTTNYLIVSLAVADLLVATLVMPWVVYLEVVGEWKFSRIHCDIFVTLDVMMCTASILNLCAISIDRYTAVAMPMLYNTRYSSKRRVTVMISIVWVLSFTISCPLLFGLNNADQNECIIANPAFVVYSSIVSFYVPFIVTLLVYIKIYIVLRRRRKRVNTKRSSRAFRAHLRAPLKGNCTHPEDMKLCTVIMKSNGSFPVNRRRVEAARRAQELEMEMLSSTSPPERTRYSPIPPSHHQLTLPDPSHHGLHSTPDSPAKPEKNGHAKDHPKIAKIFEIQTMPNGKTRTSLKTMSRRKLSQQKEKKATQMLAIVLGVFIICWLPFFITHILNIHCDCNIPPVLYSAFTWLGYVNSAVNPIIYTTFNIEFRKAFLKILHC
Chain of Muscarinic acetylcholine receptor M1 (Homo sapiens) (P11229 whole entry, looked up): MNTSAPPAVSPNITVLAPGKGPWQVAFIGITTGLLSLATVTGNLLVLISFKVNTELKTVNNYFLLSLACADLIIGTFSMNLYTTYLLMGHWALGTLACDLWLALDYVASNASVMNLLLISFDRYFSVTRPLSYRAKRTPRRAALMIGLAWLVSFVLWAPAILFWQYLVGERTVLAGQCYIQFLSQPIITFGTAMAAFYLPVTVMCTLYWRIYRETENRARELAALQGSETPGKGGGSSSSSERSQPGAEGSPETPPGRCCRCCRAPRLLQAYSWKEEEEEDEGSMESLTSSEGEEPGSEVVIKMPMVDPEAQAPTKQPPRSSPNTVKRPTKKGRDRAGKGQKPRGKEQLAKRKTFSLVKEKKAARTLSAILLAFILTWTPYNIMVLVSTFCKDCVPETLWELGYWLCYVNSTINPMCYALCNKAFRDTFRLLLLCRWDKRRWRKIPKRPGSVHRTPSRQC
Chain of Beta-2 adrenergic receptor (Homo sapiens) (P07550 whole entry, looked up): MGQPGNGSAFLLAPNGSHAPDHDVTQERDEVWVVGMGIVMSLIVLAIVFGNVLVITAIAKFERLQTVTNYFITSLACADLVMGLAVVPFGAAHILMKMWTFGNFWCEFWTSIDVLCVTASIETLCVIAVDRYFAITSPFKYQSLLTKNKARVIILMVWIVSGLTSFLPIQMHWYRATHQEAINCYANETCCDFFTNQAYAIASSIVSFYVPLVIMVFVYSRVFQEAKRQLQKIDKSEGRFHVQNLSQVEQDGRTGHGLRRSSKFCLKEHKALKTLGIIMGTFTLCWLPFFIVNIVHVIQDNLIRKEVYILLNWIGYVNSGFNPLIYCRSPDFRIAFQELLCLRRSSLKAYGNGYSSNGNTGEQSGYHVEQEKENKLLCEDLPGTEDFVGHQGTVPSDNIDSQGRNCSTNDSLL
Chain of Gonadotropin-releasing hormone receptor (Homo sapiens) (P30968 whole entry, looked up): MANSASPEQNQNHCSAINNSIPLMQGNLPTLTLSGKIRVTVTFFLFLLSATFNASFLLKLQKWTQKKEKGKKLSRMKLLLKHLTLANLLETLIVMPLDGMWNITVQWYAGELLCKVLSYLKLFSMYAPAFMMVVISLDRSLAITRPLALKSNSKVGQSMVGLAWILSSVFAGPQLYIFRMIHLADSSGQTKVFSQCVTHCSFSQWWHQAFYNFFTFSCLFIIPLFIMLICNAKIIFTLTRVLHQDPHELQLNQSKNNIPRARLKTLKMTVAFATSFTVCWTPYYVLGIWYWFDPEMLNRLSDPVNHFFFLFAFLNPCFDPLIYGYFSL
Chain of KiSS-1 receptor (Homo sapiens) (Q969F8 whole entry, looked up): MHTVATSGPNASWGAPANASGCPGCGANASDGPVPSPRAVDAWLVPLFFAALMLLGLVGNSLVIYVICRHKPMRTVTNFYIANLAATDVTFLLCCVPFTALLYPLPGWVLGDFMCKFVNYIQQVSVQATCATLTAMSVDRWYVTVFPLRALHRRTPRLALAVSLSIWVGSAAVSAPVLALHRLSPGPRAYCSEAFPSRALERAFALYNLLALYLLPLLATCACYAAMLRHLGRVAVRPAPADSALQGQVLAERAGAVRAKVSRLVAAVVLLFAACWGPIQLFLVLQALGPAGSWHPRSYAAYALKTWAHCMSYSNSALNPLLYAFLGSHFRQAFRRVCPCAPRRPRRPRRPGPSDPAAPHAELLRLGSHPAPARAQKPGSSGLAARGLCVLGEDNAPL
Chain of 5-hydroxytryptamine receptor 2A (Homo sapiens) (P28223 whole entry, looked up): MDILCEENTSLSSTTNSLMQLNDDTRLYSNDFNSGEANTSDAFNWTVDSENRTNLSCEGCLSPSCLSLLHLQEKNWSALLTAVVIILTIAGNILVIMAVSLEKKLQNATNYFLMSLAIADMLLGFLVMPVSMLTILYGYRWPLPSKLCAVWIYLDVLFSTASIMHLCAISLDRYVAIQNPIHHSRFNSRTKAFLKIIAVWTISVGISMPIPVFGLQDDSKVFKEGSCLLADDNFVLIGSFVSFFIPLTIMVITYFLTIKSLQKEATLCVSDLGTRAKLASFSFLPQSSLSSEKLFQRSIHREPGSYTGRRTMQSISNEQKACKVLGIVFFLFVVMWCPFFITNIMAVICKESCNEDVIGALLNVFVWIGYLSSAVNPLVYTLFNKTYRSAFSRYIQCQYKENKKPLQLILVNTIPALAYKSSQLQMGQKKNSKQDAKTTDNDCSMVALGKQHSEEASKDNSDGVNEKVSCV

On to `Cc1cc(NC(=O)C2=C(O)c3ccccc3S(=O)(=O)N2C)no1`, for which the Potency entry in experiment [1], in experiment [2], in experiment [5], in [6], in experiment [7] and in experiment [8] was “inactive” in each case. Besides, the Potency entry in [9], in [10], in experiment [11], in experiment [12], in [13] and in experiment [14] was “inactive” each time. Also, the Potency entry in experiment [15] was “inactive”. The result in experiment [3] and in experiment [4] was inactive.

For the compound `CC(CO)(CO)C(=O)O`, the Potency result in [1], in experiment [2], in [5], in experiment [6], in [16] and in experiment [8] was “inactive” each time. The Potency result in experiment [17], in [18], in [9], in [10], in [11] and in [19] was “inactive” in each case. Also, the Potency entry in experiment [20], in experiment [12], in [14] and in [15] was “inactive” in each case. Moreover, the outcome in experiment [3] and in experiment [4] was inactive.

`CC(C)CCCC(C)NCCC(C)C` (centres undefined): the Potency result in [1], in experiment [2], in [5], in experiment [6], in experiment [16] and in [8] was “inactive” in each case. Moreover, the Potency result in experiment [17], in experiment [18], in experiment [9], in [10], in [11] and in experiment [19] was “inactive” each time. Also, the Potency entry in experiment [20], in experiment [12] and in experiment [14] was “inactive” each time. For the same compound, the result in [3] and in experiment [4] was inactive.

For the compound `CCCOC(=O)c1ccc(N)cc1`, the Potency entry in experiment [1], in experiment [2], in experiment [5], in experiment [6], in [16] and in experiment [8] was “inactive” throughout. Moreover, the Potency entry in experiment [17], in experiment [9], in experiment [10], in experiment [11], in experiment [19] and in [20] was “inactive” in each case. Further, the Potency entry in experiment [12], in [13] and in experiment [14] was “inactive” each time. In addition, the outcome in experiment [3] and in experiment [4] was inactive.

For the compound `CSc1cnc(C)cn1`, the Potency entry in experiment [1], in experiment [2], in experiment [5], in experiment [6], in experiment [7] and in experiment [16] was “inactive” throughout. The Potency result in experiment [17], in experiment [18], in [9], in experiment [10], in [11] and in experiment [19] was “inactive” throughout. For the same compound, the Potency entry in experiment [20], in experiment [14] and in experiment [15] was “inactive” each time. Further, the outcome in [3] and in experiment [4] was inactive.

Turning to `CC(COc1ccccc1)NC(C)C(O)c1ccc(O)cc1` (centres undefined), the Potency result in [1], in experiment [2], in [5], in [6], in [7] and in experiment [16] was “inactive” in each case. Also, the Potency result in experiment [17], in experiment [10], in experiment [11], in experiment [19], in [20] and in experiment [12] was “inactive” throughout. The outcome in [3] and in [4] was inactive. The Potency in [15] was 23.7 µM (active).

As for `C[C@H](CCC(=O)NCC(=O)O)[C@H]1CC[C@H]2[C@@H]3[C@H](O)C[C@@H]4C[C@H](O)CC[C@]4(C)[C@H]3C[C@H](O)[C@]12C`, the Potency result in [1], in [2], in experiment [5], in [7], in [16] and in [8] was “inactive” each time. In addition, the Potency entry in experiment [17], in [18], in experiment [10], in experiment [11], in experiment [20] and in [14] was “inactive” throughout. For the same compound, the Potency entry in experiment [15] was “inactive”. Also, the outcome in experiment [3] and in experiment [4] was inactive.

Source of the values: PubChem BioAssay (Tox21).
